Experimental data published in the supplement of paper PMC8975748.
Where a name gives a salt, the structure may show the parent alone.

system: Saccharomyces cerevisiae BY4741 SeMeCo community; assay: z-score of subpopulation abundance vs DMSO median, subpopulation auxotrophic for HLM; higher = larger share of this subpopulation than in DMSO controls; settings: 10 µM; 24 h; SM minimal medium; subpopulation (auxotrophy): HLM
Procedure, shortened: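 A Saccharomyces cerevisiae BY4741 community carried four plasmids, each restoring one auxotrophy and encoding a distinct fluorescent protein. It was pre-grown overnight to OD600 1.0, diluted to 0.3, and 70 µl was added to 384-well plates acoustically predosed with library drugs (10 µM final), then grown 24 h in minimal SM medium. Cells were paraformaldehyde-fixed and imaged by automated confocal microscopy, with single-auxotroph fluorescent strains setting thresholds and autofluorescence correction. Each subpopulation's abundance was scored as a z-score against the vehicle-well median.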

| SMILES | z-score of subpopulation abundance |
| --- | --- |
| CCCCCOc1ccc(-c2ccc(-c3ccc(C(=O)N[C@H]4C[C@@H](O)[C@@H](O)NC(=O)[C@@H]5[C@@H](O)[C@@H](C)CN5C(=O)[C@H]([C@@H](C)O)NC(=O)[C@H]([C@H](O)[C@@H](O)c5ccc(O)cc5)NC(=O)[C@@H]5C[C@@H](O)CN5C(=O)[C@H]([C@@H](C)O)NC4=O)cc3)cc2)cc1 | 42 |
| Cc1ccnc(NS(=O)(=O)c2ccc(N)cc2)n1 [Sulfamerazine] | 0.7 |
| O=C(O)c1cc(-c2ccc(F)cc2F)ccc1O [Diflunisal] | -0.45 |
| C[C@@H]1[C@H](O)[C@@H](C)/C=C/C=C/C=C/C=C/C=C/C=C/C=C/[C@H](O[C@@H]2O[C@H](C)[C@@H](O)[C@H](N)[C@@H]2O)C[C@@H]2O[C@](O)(C[C@@H](O)C[C@@H](O)[C@H](O)CC[C@@H](O)C[C@@H](O)CC(=O)O[C@H]1C)C[C@H](O)[C@H]2C(=O)O [Amphotericin B] | 12.6 |
| CO/N=C(\C(=O)N[C@@H]1C(=O)N2C(C(=O)O)=CCS[C@H]12)c1csc(N)n1 [Ceftizoxime sodium] | -0.22 |
| COC1C(O)CC(=O)OC(C)CC=CC=CC(OC2CCC(N(C)C)C(C)O2)C(C)CC(CC=O)C1OC1OC(C)C(OC2CC(C)(O)C(O)C(C)O2)C(N(C)C)C1O (centres undefined) [Spiramycin] | 0.43 |
| CC(C)(O/N=C(\C(=O)N[C@@H]1C(=O)N2C(C(=O)[O-])=C(C[n+]3ccccc3)CS[C@H]12)c1csc(N)n1)C(=O)O [Ceftazidime] | -0.39 |
| C[C@@H]1C/C=C/C=C/C=C/C=C/[C@H](O[C@@H]2O[C@H](C)[C@@H](O)[C@H](N)[C@@H]2O)C[C@@H]2O[C@](O)(C[C@@H](O)C[C@H]3O[C@@H]3/C=C/C(=O)O1)C[C@H](O)[C@H]2C(=O)O [Natamycin] | 38.1 |
| COCCCN1CCC(NC(=O)c2cc(Cl)c(N)c3c2OCC3)CC1 [Prucalopride] | 0.6 |
| CCOc1cc(NC(C)=O)ccc1C(=O)OC [Ethopabate] | 0.97 |
| CCCSc1ccc2[nH]c(NC(=O)OC)nc2c1 [Albendazole] | 0.74 |
| CN(C)CCN1C(=O)c2cccc3cc(N)cc(c23)C1=O [Amonafide] | -0.38 |
| COc1ccnc(C[S+]([O-])c2nc3cc(OC(F)F)ccc3[nH]2)c1OC (centres undefined) [Pantoprazole sodium] | -0.85 |
| CCOC(=O)C1=C(COCCN)NC(C)=C(C(=O)OC)C1c1ccccc1Cl (centres undefined) [Amlodipine Besylate] | 5.98 |
| CC(C)(C)C(=O)C(Oc1ccc(Cl)cc1)n1ccnc1 (centres undefined) [Climbazole] | 12.1 |
| COc1cc(N)c(Cl)cc1C(=O)NC1CCN(CCCOc2ccc(F)cc2)CC1OC (centres undefined) [Cisapride] | -0.82 |
| COc1ccc2[nH]c([S+]([O-])Cc3ncc(C)c(OC)c3C)nc2c1 (centres undefined) [Omeprazole] | -0.19 |
| O=C1CCc2cc(OCCCCc3nnnn3C3CCCCC3)ccc2N1 [Cilostazol] | -0.55 |
| O=c1ccn(C2CC(O)C(CO)O2)c(=O)[nH]1 (centres undefined) [2-deoxyuridine] | 0.54 |
| NC12CC3CC(CC(C3)C1)C2 [Amantadine HCl] | -0.47 |
| CO/N=C(\C(=O)N[C@@H]1C(=O)N2C(C(=O)OCOC(=O)C(C)(C)C)=C(/C=C\c3scnc3C)CS[C@H]12)c1csc(N)n1 [Cefditoren Pivoxil] | 0.31 |
| O=C1c2cccc3c2[C@H](CCC3)CN1[C@@H]1CN2CCC1CC2 [Palonosetron HCl] | -0.58 |
| CCCOc1ccc2[nH]c(NC(=O)OC)nc2c1 [Oxibendazole] | 0.16 |
| C[C@]12CC[C@@H]3c4ccc(O)cc4CC[C@H]3[C@@H]1CC[C@@H]2OC(=O)CCC1CCCC1 [Estradiol Cypionate] | 0.33 |
| COc1ccc2c(c1)c(CC(=O)O)c(C)n2C(=O)c1ccc(Cl)cc1 [Indomethacin] | -1.07 |
| O=C(O)Cc1ccccc1Nc1c(Cl)cccc1Cl [Diclofenac Diethylamine] | -0.26 |
| Clc1ccccc1C(c1ccccc1)(c1ccccc1)n1ccnc1 [Clotrimazole] | 15.2 |
| C[C@@H](O)[C@H]1C(=O)N2C(C(=O)OCOC(=O)C(C)(C)C)=C(SC3CN(C4=NCCS4)C3)[C@H](C)[C@H]12 [Tebipenem Pivoxil] | -0.55 |
| COC(=O)C1=C(C)NC(C)=C(C(=O)OCC(C)C)C1c1ccccc1[N+](=O)[O-] (centres undefined) [Nisoldipine] | 0.45 |
